Six1-Eya2 inh = inhibitors of human Six1/Eya2 interaction; activity change, % (no concentration beside the values); Q15475+O00167; 360,000 compounds, 0.56% hits; AlphaScreen GST-Six1/His-Eya2 binding, biochemical; active compounds read low; in the data active = activity change below about -65%; inconclusive = mostly about -30% to -63%
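AlphaScreen with GST-Six1 and His-Eya2 (5X mix: 250 nM and 500 nM), glutathione donor and nickel acceptor beads; buffer 50 mM Tris pH 8.0, 300 mM NaCl, 1 mM TCEP; 1 h at 37 C in the dark.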
CtBP-E1A inh = CtBP/E1A binding inhibition; AlphaScreen GST-E1A/His-CtBP binding, 1536-well; active compounds read low; 340,000 compounds, 0.49% hits; AID 651724; activity change, % (test concentration not listed); in the data active = activity change below about -65%; inconclusive = mostly about -30% to -63%
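AlphaScreen with 125 nM GST-E1A and 125 nM His-CtBP (5X stocks) in Tris pH 8.0, 300 mM NaCl, BSA, Tween 20, TCEP. Compounds preincubated 2 h at 37 deg C, then glutathione donor/nickel acceptor beads added for 1 h at 37 deg C in dark.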
JMJD2A Tudor = inhibitors of human JMJD2A Tudor domain; O75164; AlphaScreen JMJD2A-Tudor / H3K4me3 peptide binding; Potency, µM (highest dose often 114 µM), hits mostly inhibitors; 390,000 compounds, 4.4% hits; AID 504339; also: nearly all actives have a fitted effect of over 50% in size
HP1b binding inh = inhibitors of HP1-beta chromodomain binding to methylated histone tails | AlphaScreen HP1-beta / biotin-H3K9me3 peptide binding | 390,000 compounds, 0.56% hits | AID 540317 | P83916 | Potency, µM (titrated, usually from 114 µM), hits mostly inhibitors; also: nearly all actives have a fitted effect of over 70% in size
Target sequence (P83916 whole entry, looked up): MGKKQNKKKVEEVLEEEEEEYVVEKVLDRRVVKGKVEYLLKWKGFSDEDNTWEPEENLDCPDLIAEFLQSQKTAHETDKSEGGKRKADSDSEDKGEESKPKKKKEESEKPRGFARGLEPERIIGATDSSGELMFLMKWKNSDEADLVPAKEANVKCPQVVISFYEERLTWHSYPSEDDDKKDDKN
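AlphaScreen: HP1-beta (50 nM) preformed 30 min with biotin-H3(1-18)K9me3 peptide (50 nM) in PBS pH 7.4, 0.01% Tween-20. Compound added for 30 min at RT, then streptavidin donor/nickel chelate acceptor beads (10 ug/mL) for 30 min.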
G9a block = inhibitors of human histone lysine methyltransferase G9a. Potency, µM (highest dose often 102 µM), usual class: inhibitors. G9a H3K9 monomethylation, AlphaScreen, 2 h. 350,000 compounds, 8.8% hits; also: nearly all actives have a fitted effect of over 75% in size
Target sequence (Q96KQ7 913-1193 limits assumed): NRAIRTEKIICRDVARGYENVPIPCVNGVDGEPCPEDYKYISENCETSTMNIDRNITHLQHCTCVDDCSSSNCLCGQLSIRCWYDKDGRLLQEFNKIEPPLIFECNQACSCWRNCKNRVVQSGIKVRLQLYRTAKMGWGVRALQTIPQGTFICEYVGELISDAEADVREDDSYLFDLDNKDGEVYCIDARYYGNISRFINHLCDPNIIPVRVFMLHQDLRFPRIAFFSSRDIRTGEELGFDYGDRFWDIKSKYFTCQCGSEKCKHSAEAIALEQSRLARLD
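AlphaScreen read-out: biotin-H3K9 peptide (500 nM) methylation by 20 nM enzyme with 20 uM SAM, 2 h at room temperature after 15 min compound preincubation; anti-monomethyl H3K9 antibody plus donor/acceptor beads, 10 min dark.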
BAZ2B block = inhibitors of human BAZ2B bromodomain | Potency, µM (doses to about 114 µM), most hits filed as inhibitors | AlphaScreen BAZ2B-H3K14Ac peptide displacement | AID 504333 | 360,000 compounds, 4.4% hits; also: nearly all actives have a fitted effect of over 60% in size
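In this displacement format the biotinylated H3(5-23) peptide acetylated at Lys14 serves as ligand at 50 nM, with BAZ2B at 50 nM in PBS pH 7.4 containing 0.01% Tween-20. Donor and acceptor beads are 10 ug/mL final.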
Hits are given with their value; i = inactive; ? = inconclusive; nt = no result shown; ! = not active in a repeat; [ ] = another dose, or the depositor's remark. This is a sample that favours compounds with a hit; in the whole collection about 10% have one here. Unless noted, calls follow the shape of the dose curve; as a rule, active = well fitted inhibition curve with a large enough effect; inconclusive = small, poorly fitted or top-dose-only effect; inactive = no such curve, though single readings can be large or run the other way.

SMILES	Six1-Eya2 inh	CtBP-E1A inh	JMJD2A Tudor	HP1b binding inh	G9a block	BAZ2B block
CCCN(CCC)S(=O)(=O)c1ccc(C(=O)NCc2n[nH]c(=S)n2-c2ccc(Cl)c(Cl)c2)cc1	i	nt	?	i	18µM	?
CC(C)(C)c1ccc(C(=O)NC(=S)N2CCOCC2)cc1	i	i	i	i	i	i
CCc1c(C)[nH]c2c1C(=O)C(CN1CCOCC1)CC2 (centres undefined)	i	i	i	i	19µM!	nt
CCOC(=O)c1c(-c2ccc(C)cc2)csc1NC(=O)c1nc(SCC)ncc1Cl	nt	nt	i	i	i	i
CC1CCN(C2=C(NS(=O)(=O)c3ccc(Br)cc3)C(=O)c3ccccc3C2=O)CC1	-84.3	nt	8.91µM	6.31µM	8.91µM	4.47µM
CCN1CCN(CCCOc2ccc(Cl)cc2Br)CC1	i	nt	22µM	?	nt	20µM
CC(=O)Nc1ccc(S(=O)(=O)NNC(=O)C(=O)NNc2ccccn2)cc1	?	nt	?	i	i	?
COc1cc(NC(C)CCCN)c2ncccc2c1 (centres undefined)	i	?	?	i	13µM	56µM
O=C(O)C1Oc2cc3ccccc3cc2O1	i	i	?	?	44.7µM	i
O=C(CSc1ccc(-c2cccs2)nn1)Nc1ccccc1C(F)(F)F	nt	nt	i	i	i	i
Cc1ccc(-c2noc(-c3nnn(CC(=O)Nc4ccc(C)c(Cl)c4)c3N)n2)cc1	nt	nt	i	i	i	i
CCN(CC)CCNC(=O)c1cn(-c2ccccc2)nc1-c1cccs1	i	i	i	i	i	?
CC(C)C[C@H](NC(=O)OC(C)(C)C)c1n[nH]c(=S)n1N	i	i	i	i	10µM	i
Cc1nn(-c2ccccc2)c(Cl)c1C(=O)NCC1CCCO1 (centres undefined)	i	i	i	i	i[12.7 µM]	i
O=C(Nc1ccc(NS(=O)(=O)c2ccccc2)cc1)c1cccnc1	i	i	i	i	nt	i
O=C(CC(c1ccccc1)c1ccccc1)Nc1ncn[nH]1	?	?	i	i	i[12.7 µM]	79µM
Cc1nc(CSc2nsc(C)c2C#N)cs1	i	i	i	i	i	i
CC(C)C(=O)NC(=S)Nc1ccccn1	i	i	?	i	56.2µM	i
Cc1cc(C)cc(OCC(=O)N/N=C/c2ccco2)c1	i	i	i	i	i	i
NS(=O)(=O)c1ccc(CCNC(=O)COC(=O)C2CCC2)cc1	i	i	i	i	i	i
CCOC(=O)c1c(NC(C)=O)sc(/C(C)=N/Nc2ccc(C(=O)O)cc2)c1C	i	i	i	i	32µM	?
CCc1ccc2nc3sc(C(=O)N4CCc5ccccc54)c(N)c3cc2c1	nt	nt	nt	nt	50µM	i
Cc1cccc2sc(NS(C)(=O)=O)nc12	i	i	i	i	i	?
COc1ccc(/C=C/C(=O)OCC(=O)NC(=O)NC(C)(C)C)cc1	i	i	i	i	i	i
CC(C)c1ccc(/C=C2\CC/C(=C\C=N\N(C)C)C2=O)cc1	i	i	?	i	?	56.2µM
SMILES	Six1-Eya2 inh	CtBP-E1A inh	JMJD2A Tudor	HP1b binding inh	G9a block	BAZ2B block
O=C(CCN1C(=O)C2CC=C(Cl)CC2C1=O)NCc1ccccc1 (centres undefined)	i	i	i	i	18µM	i
C=CCn1c(-c2cccc([N+](=O)[O-])c2)n[nH]c1=S	i	i	5.6µM	i	13µM	i
O=C(/C=C/c1ccco1)NC(=S)Nc1ccc(O)c(-c2nc3ccccc3s2)c1	i	i	?	i	40µM	i
N.N.O=C(O)C1(C(=O)O)CCC1.[Pt+2]	nt	nt	nt	nt	0.28µM	nt
CCCC(C(=O)NCc1cccc(Cl)c1)N1Cc2ccccc2C1=O (centres undefined)	nt	nt	i	i	i	i
O=C(/C=C/c1ccc(-c2ccc(F)cc2)o1)N1CCCC1	i	i	i	i	45µM	i
COc1ccc(-c2nnc(C3CCN(S(=O)(=O)c4ccccc4)CC3)o2)cc1	i	i	i	i	39.8µM	i
CC[n+]1c(-c2ccc(C)cc2)csc1Nc1c(C)n(C)n(-c2ccccc2)c1=O	i	i	?	?	8.91µM	?
COc1ccc(CNC(=O)CN2C(=O)C(c3ccccc3)Oc3cccnc32)cc1 (centres undefined)	i	i	i	i	i	i
C#CCOCCOCCOCCNc1nc(N2CCOCC2)nc(N2CCN(C(=O)[C@H]([C@@H](C)CC)n3cc(CCCN=C(N)N)nn3)CC2)n1	i	nt	i	i	50µM	i
